Measured values published in PubChem BioAssay.
This is one part of the list. The source made the active and inactive calls. Unless noted, the rule behind the calls is not given here.

Key:
[1] = biological target: Regulator of G-protein signaling 4 (Homo sapiens) + Guanine nucleotide-binding protein G(o) subunit alpha (Homo sapiens) (UniProt P49798+P09471); assay: small molecules altering RGS protein interactions with GNAO1 – biochemical, multiplexed beads, flow cytometry, RGS4/7/8/16/19, primary screen (AID 1504); conditions: multiplexed bead flow cytometry, at 10 µM;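 note: fluorescently labeled Galpha-o bound to GDP with aluminium fluoride binding biotinylated RGS beads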
[2] = biological target: Ras-related C3 botulinum toxin substrate 1 (Homo sapiens) (UniProt P63000); assay: inhibition of wildtype Rac1 nucleotide loading – biochemical, multiplex bead flow cytometry, dose response (AID 1340;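 active = dose curve with midpoint inside tested range, moderate steepness, plateau gap beyond fit error, low compound glow and bead-link interference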); conditions: GST-Rac1 beads, Bodipy-FL-GTP binding; at 100 µM (top of the series) unless noted
[3] = yeast TOR reporter LAP4-GFP level changes – cell-based, second cherry pick, flow cytometry, confirmation (AID 2621;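 active = GFP signal as percent of the solvent control above about 150%, meaning raised reporter expression, limit read from the data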;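 note: ratio of well median GFP fluorescence to plate DMSO mean so 100% = DMSO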); conditions: S. cerevisiae LAP4-GFP strain, 3 h, at 10 µM, stronger effect = higher value
[4] = TOR pathway reporter MEP2-GFP, hit retest – S. cerevisiae, flow cytometry GFP, second cherry picks, confirmation (AID 2622;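 active = GFP signal above 150% of the solvent control wells, that is a rise of more than half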;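 note: median channel GFP fluorescence of all gated yeast cells per well; ratio of median GFP to plate DMSO average so 100% = DMSO level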); conditions: S. cerevisiae MEP2-GFP strain, 3 h, at 10 µM, stronger effect = higher value
[5] = retest of hits on RPL19A-GFP strain – cell-based, S. cerevisiae, flow cytometry, second cherry pick, confirmation (AID 2623;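 active = under 65% GFP response relative to DMSO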;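 note: median GFP channel fluorescence per well over the all cells gate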); conditions: 3 h, at 10 µM, stronger effect = lower value, 100% means same as DMSO wells
[6] = yeast TOR pathway CIT2-GFP reporter modulation – flow cytometry, second cherry pick, single plex, confirmation (AID 2624;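 active = GFP response vs DMSO above about 150%, limit read from the data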;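 note: median green fluorescence per well over all gated yeast cells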); conditions: S. cerevisiae CIT2-GFP strain, 3 h, at 10 µM, stronger effect = higher value, DMSO control wells read 100%
[7] = yeast AGP1-GFP fluorescence change, single-dose confirmation – cell-based, flow cytometry, S. cerevisiae, cherry pick set 2 (AID 2643;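 active = over 150 percent of DMSO response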;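 note: median GFP channel fluorescence over all cells without mother daughter split; sample median GFP divided by mean DMSO control so 100% equals DMSO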); conditions: S. cerevisiae AGP1-GFP strain, 3 h, at 10 µM, stronger effect = higher value
[8] = yeast AGP1-GFP fluorescence change, single-dose – cell-based, flow cytometry, S. cerevisiae, cherry picks, confirmation (AID 2273;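 active = GFP response above 150% of the DMSO level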;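 note: median GFP channel fluorescence over the whole cell population gate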); conditions: S. cerevisiae AGP1-GFP strain, 3 h, at 10 µM
[9] = biological target: Integrin beta-1 (Homo sapiens) + Integrin alpha-4 (Homo sapiens) (UniProt P13612+P05556); assay: alpha4beta1 integrin LIBS antibody binding reduction – U937 cells, HUTS-21 mAb, flow cytometry, validation set, VLA-4 allosteric modulator project, pilot screen (AID 2674;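 active = inhibition above 50%, about 3 SD of the validation set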;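 note: antibody binding induced by the VLA-4 ligand LDV present at three times its Kd; 0% = LDV ligand with antibody and no compound and 100% = antibody without LDV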); conditions: HUTS-21 LIBS mAb binding, at 6.7 µM, stronger effect = higher value, binding induced by LDV ligand
[10] = calorie-restriction mimetic ROS inhibitors, yeast – validation compound set, pilot screen (AID 2706;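 active = superoxide response below 65% of plate, a cut near 3 SD across the whole screen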;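 note: yeast exposed to compound for one week at 30 degrees C before staining; 100% = mean of all compound wells on the same plate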); conditions: S. cerevisiae aging, superoxide DHE fluorescence; at 10 µM; stronger effect = lower value
[11] = biological target: Beta-adrenergic receptor kinase 1 (Homo sapiens) (UniProt P25098); assay: GRK2 binders displacing RNA aptamer, biochemical, validation, human GRK2, bead flow cytometry (AID 488806;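 active = aptamer binding inhibition above 30%, about 3 SD of noise from non-fluorescent compounds; inactive = inhibition at or below 30%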); conditions: bead-bound GRK2, FAM-aptamer displacement, at 10 µM, stronger effect = higher value
[12] = biological target: Beta-2 adrenergic receptor (Homo sapiens) (UniProt P07550); assay: agonist-induced loss of surface beta2AR – cell-based, FAP fluorogen, flow cytometry, validation set, pilot screen (AID 504459;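 active = percent response above 42, roughly 3 SD of non-fluorescent test compounds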;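 note: agonist-driven loss of surface beta2AR via internalization measured by FAP dye flow cytometry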); conditions: Am2.2-beta2AR cells, at 10 µM, stronger effect = higher value
[13] = biological target: AP-2 complex subunit beta (Homo sapiens) (UniProt P63010); assay: beta-arrestin/AP2 interaction blockers – biochemical, validation set, GST-AP2 beads, flow cytometry, pilot screen (AID 504541;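 active = inhibition above 54%, about 3 SD of non-fluorescent compounds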;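 note: AP2 carries R879A mutation and is captured from E. coli lysate; bead-bound FITC arrestin peptide fluorescence measuring arrestin peptide binding to AP2; 0% = DMSO wells and 100% = excess unlabeled arrestin peptide control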); conditions: FITC arrestin peptide, at 10 µM, stronger effect = higher value, AP2 beta2 appendage fragment, R879A mutant
[14] = cytosolic pH regulators acting via V-ATPase – S. cerevisiae, pHLuorin, HTS validation (AID 504600; in the data active = response above about 15%;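 note: plate controls were DMSO for no effect and reference compound for full effect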); conditions: V-ATPase proton transport, at 10 µM, stronger effect = higher value
[15] = test system: anti-desmoglein-3 scFv antibody binding to human DSG3; assay: blockers of pathogenic pemphigus antibody–desmoglein-3 binding – biochemical, validation compound set, bead-based, flow cytometry, pilot screen (AID 588368;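 active = binding below the plate cutoff, the plate median minus 3 SD, with a reading above zero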;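 note: signal is the median channel fluorescence of bead-bound GFP antibody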); conditions: Protein G beads, DSG3-Fc, scFv-GFP binding, at 10 µM, stronger effect = lower value
[16] = Nile Red efflux blockade in pump-expressing yeast – validation compound set, multiplex, phenotypic, pilot screen (AID 588506;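 active = efflux inhibition above 0.42, the validation set average plus 4 SD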;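 note: Nile Red retained in cells so higher fluorescence means more efflux inhibition; 0 = negative control wells and 1 = enniatin B 25 µM full block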); conditions: S. cerevisiae pump-expressing triplex, Nile Red efflux flow cytometry; at 10 µM; stronger effect = higher value; the pumps come from Candida albicans
[17] = biological target: ATP-binding cassette sub-family B member 6 (Homo sapiens) (UniProt Q9NP58); assay: blockers of ABCB6-driven porphyrin uptake – K562-ABCB6 cells, flow cytometry, validation set, pilot screen (AID 588550;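 active = inhibition above the screen-wide mean plus 3 SD, about 51%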;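 note: 0% = DMSO wells and 100% = benzethonium chloride 70 µM positive control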); conditions: K562-ABCB6 porphyrin accumulation, 1 h, at 10 µM, stronger effect = higher value
[18] = AML differentiation inducers, ER-HoxA9 marrow cells – cell-based, GFP/MAC1 double positive, flow cytometry, validation set, primary screen (AID 588685;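 active = differentiation response of at least 50%, scaled between solvent and reference control, from cells with both markers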;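 note: compound exposure lasts four days before antibody staining and flow analysis; 0% = DMSO wells and 100% = 5 µM fulvestrant positive control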); conditions: stronger effect = higher value, normalized: vehicle 0, fulvestrant 100

Chain of AP-2 complex subunit beta (Homo sapiens) (P63010 whole entry, looked up, the tested form may be a part, one chain of several): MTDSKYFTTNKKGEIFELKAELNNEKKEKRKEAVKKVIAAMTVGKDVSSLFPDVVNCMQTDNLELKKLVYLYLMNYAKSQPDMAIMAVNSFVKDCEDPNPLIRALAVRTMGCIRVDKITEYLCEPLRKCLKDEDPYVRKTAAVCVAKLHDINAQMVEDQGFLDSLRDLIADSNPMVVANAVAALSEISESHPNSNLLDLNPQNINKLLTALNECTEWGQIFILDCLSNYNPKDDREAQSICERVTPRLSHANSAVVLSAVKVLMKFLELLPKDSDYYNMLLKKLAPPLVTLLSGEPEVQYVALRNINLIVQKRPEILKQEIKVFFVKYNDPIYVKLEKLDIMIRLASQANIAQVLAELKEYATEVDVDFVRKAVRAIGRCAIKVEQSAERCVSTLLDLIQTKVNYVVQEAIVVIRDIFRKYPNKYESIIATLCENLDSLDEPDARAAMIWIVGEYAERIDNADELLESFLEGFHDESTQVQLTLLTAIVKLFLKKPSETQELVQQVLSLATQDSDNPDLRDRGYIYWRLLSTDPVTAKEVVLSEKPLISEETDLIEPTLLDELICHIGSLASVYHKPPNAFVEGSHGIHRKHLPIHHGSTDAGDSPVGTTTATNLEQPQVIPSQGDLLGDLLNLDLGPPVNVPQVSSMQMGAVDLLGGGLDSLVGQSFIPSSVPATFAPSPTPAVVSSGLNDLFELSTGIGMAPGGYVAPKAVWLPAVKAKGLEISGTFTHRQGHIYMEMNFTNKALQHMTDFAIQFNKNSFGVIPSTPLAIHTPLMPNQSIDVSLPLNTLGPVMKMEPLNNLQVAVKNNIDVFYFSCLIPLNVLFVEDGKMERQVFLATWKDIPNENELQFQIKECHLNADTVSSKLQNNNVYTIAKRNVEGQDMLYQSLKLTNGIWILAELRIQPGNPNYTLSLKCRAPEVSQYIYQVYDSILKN
Chain of ATP-binding cassette sub-family B member 6 (Homo sapiens) (Q9NP58 whole entry, looked up): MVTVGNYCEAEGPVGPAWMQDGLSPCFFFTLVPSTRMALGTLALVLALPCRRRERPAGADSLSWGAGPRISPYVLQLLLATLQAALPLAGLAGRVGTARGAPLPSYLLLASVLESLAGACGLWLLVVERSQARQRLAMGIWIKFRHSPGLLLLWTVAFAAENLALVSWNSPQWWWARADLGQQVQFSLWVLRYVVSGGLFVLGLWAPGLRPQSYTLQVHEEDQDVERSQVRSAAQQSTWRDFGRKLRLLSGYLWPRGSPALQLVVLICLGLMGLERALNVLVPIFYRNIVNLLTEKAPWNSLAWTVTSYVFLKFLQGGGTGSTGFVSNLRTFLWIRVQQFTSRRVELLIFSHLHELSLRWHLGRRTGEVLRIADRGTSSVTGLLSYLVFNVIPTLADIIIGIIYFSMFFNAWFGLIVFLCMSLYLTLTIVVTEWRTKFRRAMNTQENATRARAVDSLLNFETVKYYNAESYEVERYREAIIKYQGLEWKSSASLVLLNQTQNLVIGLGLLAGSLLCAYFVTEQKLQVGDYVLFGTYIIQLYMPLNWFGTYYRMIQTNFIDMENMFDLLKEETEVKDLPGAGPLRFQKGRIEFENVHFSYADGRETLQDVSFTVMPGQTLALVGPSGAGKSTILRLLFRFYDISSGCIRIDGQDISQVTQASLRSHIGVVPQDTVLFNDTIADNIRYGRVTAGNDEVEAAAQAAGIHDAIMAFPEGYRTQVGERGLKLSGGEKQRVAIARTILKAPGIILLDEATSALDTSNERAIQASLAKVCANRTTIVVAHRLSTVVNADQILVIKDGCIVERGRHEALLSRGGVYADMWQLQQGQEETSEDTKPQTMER
Chain of Beta-adrenergic receptor kinase 1 (Homo sapiens) (P25098 whole entry, looked up): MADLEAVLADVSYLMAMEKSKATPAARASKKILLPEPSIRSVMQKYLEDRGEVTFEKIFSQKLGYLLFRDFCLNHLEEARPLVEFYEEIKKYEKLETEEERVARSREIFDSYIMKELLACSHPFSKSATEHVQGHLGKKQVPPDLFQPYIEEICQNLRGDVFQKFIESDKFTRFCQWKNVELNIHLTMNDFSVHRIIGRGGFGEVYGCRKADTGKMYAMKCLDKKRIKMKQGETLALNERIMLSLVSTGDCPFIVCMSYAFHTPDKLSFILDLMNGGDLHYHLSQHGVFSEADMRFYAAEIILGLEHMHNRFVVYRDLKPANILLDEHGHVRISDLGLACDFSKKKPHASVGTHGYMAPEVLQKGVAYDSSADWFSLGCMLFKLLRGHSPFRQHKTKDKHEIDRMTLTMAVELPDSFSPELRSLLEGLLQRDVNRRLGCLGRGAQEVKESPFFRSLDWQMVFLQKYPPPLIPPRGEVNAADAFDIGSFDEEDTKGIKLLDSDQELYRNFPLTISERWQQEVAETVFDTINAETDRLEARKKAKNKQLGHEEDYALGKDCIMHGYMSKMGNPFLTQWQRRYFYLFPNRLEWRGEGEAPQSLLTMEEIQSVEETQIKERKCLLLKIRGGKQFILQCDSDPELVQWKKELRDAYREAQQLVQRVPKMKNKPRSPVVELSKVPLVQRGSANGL
Chain of Regulator of G-protein signaling 4 (Homo sapiens) + Guanine nucleotide-binding protein G(o) subunit alpha (Homo sapiens) (P09471 whole entry, looked up): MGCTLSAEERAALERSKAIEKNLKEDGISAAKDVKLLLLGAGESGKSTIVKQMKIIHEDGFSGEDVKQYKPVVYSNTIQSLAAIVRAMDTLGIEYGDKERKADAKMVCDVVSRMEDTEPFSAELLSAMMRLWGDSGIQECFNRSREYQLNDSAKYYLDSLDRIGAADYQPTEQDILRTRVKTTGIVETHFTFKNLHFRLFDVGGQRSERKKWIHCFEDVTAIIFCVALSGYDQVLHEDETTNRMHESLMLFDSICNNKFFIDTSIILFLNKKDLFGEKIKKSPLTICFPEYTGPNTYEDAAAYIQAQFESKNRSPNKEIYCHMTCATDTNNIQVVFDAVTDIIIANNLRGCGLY
Chain of Regulator of G-protein signaling 4 (Homo sapiens) + Guanine nucleotide-binding protein G(o) subunit alpha (Homo sapiens) (P49798 whole entry, looked up): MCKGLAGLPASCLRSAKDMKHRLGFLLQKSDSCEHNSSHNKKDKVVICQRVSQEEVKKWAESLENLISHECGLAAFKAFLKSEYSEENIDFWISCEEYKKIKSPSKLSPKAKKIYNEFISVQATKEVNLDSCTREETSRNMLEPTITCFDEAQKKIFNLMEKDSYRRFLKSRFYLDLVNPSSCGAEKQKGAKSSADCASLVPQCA
Chain of Integrin beta-1 (Homo sapiens) + Integrin alpha-4 (Homo sapiens) (P05556 whole entry, looked up): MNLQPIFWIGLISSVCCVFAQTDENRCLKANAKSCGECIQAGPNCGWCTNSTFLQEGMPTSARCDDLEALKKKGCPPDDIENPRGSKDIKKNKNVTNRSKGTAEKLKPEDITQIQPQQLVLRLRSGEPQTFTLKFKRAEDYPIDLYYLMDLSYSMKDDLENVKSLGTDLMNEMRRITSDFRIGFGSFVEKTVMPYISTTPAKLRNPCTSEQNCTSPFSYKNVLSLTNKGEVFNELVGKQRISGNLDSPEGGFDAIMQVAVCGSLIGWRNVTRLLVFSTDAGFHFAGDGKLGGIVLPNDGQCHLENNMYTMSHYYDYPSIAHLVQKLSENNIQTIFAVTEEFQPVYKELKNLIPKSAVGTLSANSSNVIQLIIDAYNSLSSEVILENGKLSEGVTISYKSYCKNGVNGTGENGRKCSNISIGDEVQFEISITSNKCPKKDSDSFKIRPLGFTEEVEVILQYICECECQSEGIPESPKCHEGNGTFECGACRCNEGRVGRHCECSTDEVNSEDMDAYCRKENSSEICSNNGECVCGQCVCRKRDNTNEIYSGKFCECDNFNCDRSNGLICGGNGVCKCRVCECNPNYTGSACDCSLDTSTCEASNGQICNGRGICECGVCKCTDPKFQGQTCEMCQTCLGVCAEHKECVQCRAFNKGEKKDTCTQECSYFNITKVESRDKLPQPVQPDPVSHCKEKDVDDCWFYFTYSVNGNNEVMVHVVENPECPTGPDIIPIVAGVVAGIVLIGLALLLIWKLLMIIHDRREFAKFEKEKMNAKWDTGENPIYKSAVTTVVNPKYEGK
Chain of Integrin beta-1 (Homo sapiens) + Integrin alpha-4 (Homo sapiens) (P13612 whole entry, looked up): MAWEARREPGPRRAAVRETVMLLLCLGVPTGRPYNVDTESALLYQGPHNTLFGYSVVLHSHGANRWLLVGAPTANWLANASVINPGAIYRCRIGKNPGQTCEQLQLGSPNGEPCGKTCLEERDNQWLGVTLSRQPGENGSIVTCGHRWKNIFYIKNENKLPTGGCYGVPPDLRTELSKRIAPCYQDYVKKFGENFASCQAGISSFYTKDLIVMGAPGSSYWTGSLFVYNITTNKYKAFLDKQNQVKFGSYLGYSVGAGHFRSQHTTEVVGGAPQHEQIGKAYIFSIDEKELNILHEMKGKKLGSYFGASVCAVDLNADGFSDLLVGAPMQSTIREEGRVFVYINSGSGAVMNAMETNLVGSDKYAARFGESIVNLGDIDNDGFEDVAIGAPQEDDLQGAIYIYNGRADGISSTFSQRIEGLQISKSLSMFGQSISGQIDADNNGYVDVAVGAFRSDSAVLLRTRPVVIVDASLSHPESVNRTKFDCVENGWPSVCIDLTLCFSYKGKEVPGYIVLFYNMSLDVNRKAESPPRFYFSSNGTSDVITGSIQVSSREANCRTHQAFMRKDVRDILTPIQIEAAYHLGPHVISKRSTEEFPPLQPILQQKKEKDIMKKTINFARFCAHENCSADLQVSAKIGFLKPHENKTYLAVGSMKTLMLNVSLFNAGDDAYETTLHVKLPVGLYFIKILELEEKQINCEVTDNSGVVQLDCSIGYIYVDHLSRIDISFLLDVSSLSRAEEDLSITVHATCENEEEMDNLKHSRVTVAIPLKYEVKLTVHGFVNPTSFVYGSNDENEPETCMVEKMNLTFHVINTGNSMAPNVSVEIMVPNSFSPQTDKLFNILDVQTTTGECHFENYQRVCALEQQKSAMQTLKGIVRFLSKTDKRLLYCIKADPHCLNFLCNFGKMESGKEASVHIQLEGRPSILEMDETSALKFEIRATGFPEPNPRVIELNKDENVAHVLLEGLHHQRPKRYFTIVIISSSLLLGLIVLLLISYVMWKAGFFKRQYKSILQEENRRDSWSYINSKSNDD

O=C(Nc1ccccc1)c1cc2ccccc2[nH]1
RGS4–Galpha-o binding response [1]: 90.3% (active)

O=C(NC1CC1)c1ccc2c(c1)NC(=O)c1ccccc1S2
RGS4–Galpha-o binding response [1]: 113% (active)

CC1(C)C=C2[C@H]3CC[C@@H]4[C@@]5(C)CCC(=O)C(C)(C)[C@@H]5CC[C@@]4(C)[C@]3(C)CC[C@@]2(C(=O)O)CC1
RGS4–Galpha-o binding response [1]: 119% (active)

CN(C)S(=O)(=O)Oc1ccccc1C(=O)Nc1ccccc1Cl
RGS4–Galpha-o binding response [1]: 114% (active)

CN(C)CCNC(=O)/C(=C/c1cccc([N+](=O)[O-])c1)NC(=O)c1ccccc1
RGS4–Galpha-o binding response [1]: 119% (active)

O=C(CN1CCOCC1)Nc1ccccc1
RGS4–Galpha-o binding response [1]: 115% (active)

O=C1CCC(=O)N(O)CCCCCNC(=O)CCC(=O)N(O)CCCCCNC(=O)CCC(=O)N(O)CCCCCN1
RGS4–Galpha-o binding response [1]: 52.2% (active)

CCn1cc(C(=O)OCC(=O)c2cc(C)n(-c3ccc(OC(F)F)cc3)c2C)c(=O)c2ccc(C)nc21
GTP binding signal, raw median fluorescence (lower = inhibition) (MCF (arbitrary fluorescence units)) [2]: 148

CSc1ccc(CN2C(=O)NC3(CCCCCC3)C2=O)cc1
RGS4–Galpha-o binding response [1]: 106% (active)

Cc1ccc(C(=O)COC(=O)c2ccc3c(c2)C(=O)N(c2cccc4ncccc24)C3=O)cc1
GTP binding signal, raw median fluorescence (lower = inhibition) (MCF (arbitrary fluorescence units)) [2]: 151

CCn1c(CSCc2c(Cl)cccc2Cl)n[nH]c1=S
RGS4–Galpha-o binding response [1]: 55.9% (active)

O=[N+]([O-])C(=c1ccc2c(c1)N1C3=C(CCCC3)CC3CCCCC31N=2)[N+](=O)[O-] (stereo unspecified)
RGS4–Galpha-o binding response [1]: 80.6% (active)

C/C(=N\NS(=O)(=O)c1ccc(Br)cc1)c1cccs1
RGS4–Galpha-o binding response [1]: 120% (active)

CCCC(=O)N=c1sc2cccc(F)c2n1C
RGS4–Galpha-o binding response [1]: 58.4% (active)

Cc1ccc(C)c(OCC(=O)N2CCN(C(=O)c3ccco3)CC2)c1
RGS4–Galpha-o binding response [1]: 83.7% (active)

Cc1ccc(-n2c(SCC(=O)Nc3ncc(Cl)cc3Cl)nc3ccccc32)cc1
RGS4–Galpha-o binding response [1]: 86.2% (active)

NC(=O)Cc1ccc2sc(-c3ccccc3)nc2c1
RGS4–Galpha-o binding response [1]: 94.3% (active)

Cc1ccccc1NC(=S)N(CCCN1CCOCC1)Cc1cccs1
RGS4–Galpha-o binding response [1]: 105% (active)

COc1cc(C(=O)Nc2cc(C(F)(F)F)ccc2N2CCOCC2)ccc1O
RGS4–Galpha-o binding response [1]: 79.2% (active)

CN(CC(=O)NC1CCCCC1)S(=O)(=O)c1cccc2cccnc12
RGS4–Galpha-o binding response [1]: 110% (active)

CC(C)Cc1nc(Nc2ccc(S(=O)(=O)N3CCCC3)cc2)c2nnn(Cc3ccccc3)c2n1
RGS4–Galpha-o binding response [1]: 135% (active)

Cc1cc(C)nc(/N=C2\NC(=O)CC(C(=O)O)N2c2ccc(Cl)cc2Cl)n1 (stereo unspecified)
RGS4–Galpha-o binding response [1]: 117% (active)

CCOC(=O)CSc1nc2c(c(=O)n(Cc3ccccc3Cl)c(=O)n2C)n1C
RGS4–Galpha-o binding response [1]: 74.3% (active)

COc1ccc(C(=O)NNc2cc(C)nc(NNC(=O)c3ccc(OC)cc3)n2)cc1
RGS4–Galpha-o binding response [1]: 79.6% (active)

C/C(=C/C(=O)N1CCN(C)CC1)C(=O)O
RGS4–Galpha-o binding response [1]: 109% (active)

CCOC(=O)c1oc2c(CN3CCN(C)CC3)c(O)ccc2c(=O)c1-c1ccc(Br)cc1
RGS4–Galpha-o binding response [1]: 132% (active)

Fc1cc(F)c2nc(Nc3nc4c(F)cccc4s3)sc2c1
RGS4–Galpha-o binding response [1]: 110% (active)

O=C(Nc1ccc(-n2ccnc2P(=O)(O)c2ccccc2)cc1)c1ccccc1Br
RGS4–Galpha-o binding response [1]: 138% (active)

CCC(=O)N1CCC(C(N)=O)(N2CCCCC2)CC1
RGS4–Galpha-o binding response [1]: 133% (active)
GFP response vs DMSO [3]: 99% (inactive)
GFP response vs DMSO [4]: 102% (inactive)
GFP response vs DMSO [5]: 99.8% (inactive)
GFP response vs DMSO [6]: 104% (inactive)
percent response vs DMSO [7]: 99.4% (inactive)

COc1ccc(-n2c(SCC(=O)OC(C)C)nnc2-c2ccccn2)cc1
RGS4–Galpha-o binding response [1]: 106% (active)

Oc1ccc(-c2onc3ccc(Cl)cc23)cc1
RGS4–Galpha-o binding response [1]: 118% (active)

CCC(=O)Nc1c(S(=O)(=O)c2ccccc2)c2nc3ccccc3nc2n1Cc1ccccc1
RGS4–Galpha-o binding response [1]: 89.8% (active)

CC(NC(=O)COC(=O)C1CCN(S(=O)(=O)c2ccccc2C(F)(F)F)CC1)c1ccccc1 (stereo unspecified)
RGS4–Galpha-o binding response [1]: 118% (active)

CCCn1c(C)cc(C(=O)COC(=O)c2c(C)nn(-c3ccccc3)c2C)c1C
RGS4–Galpha-o binding response [1]: 76.2% (active)

Cc1ccc(OCCCCn2ccnc2C)c(C)c1
GFP response, % of DMSO [8]: 101% (inactive)
inhibition [9]: 30.4% (inactive)
superoxide response (% of plate) [10]: 98.5% (inactive)
aptamer binding inhibition [11]: 3% (inactive)
response [12]: -16% (inactive)
inhibition [13]: -1.94% (inactive)
response [14]: 3.03% (inactive)
binding (% of control) [15]: 106% (inactive)
efflux inhibition (fraction of control) [16]: -0.13 (inactive)
inhibition [17]: 10% (inactive)
differentiation response [18]: 5.85% (inactive)

C[C@]12CC[C@@H]3c4ccc(O)cc4C(=O)C[C@H]3[C@@H]1CC[C@@H]2O
GFP response, % of DMSO [8]: 97.2% (inactive)
inhibition [9]: -0.33% (inactive)
superoxide response (% of plate) [10]: 104% (inactive)
aptamer binding inhibition [11]: 1% (inactive)
response [12]: -10.5% (inactive)
inhibition [13]: 44.1% (inactive)
response [14]: -4.63% (inactive)
binding (% of control) [15]: 91.9% (inactive)
efflux inhibition (fraction of control) [16]: 0.37 (inactive)
inhibition [17]: 0% (inactive)
differentiation response [18]: 0.82% (inactive)

COc1ccc(C(=O)NCC2OCCc3ccccc32)cc1 (stereo unspecified)
GFP response, % of DMSO [8]: 91.3% (inactive)
inhibition [9]: -2.27% (inactive)
superoxide response (% of plate) [10]: 92.6% (inactive)
aptamer binding inhibition [11]: 1% (inactive)
response [12]: -2.23% (inactive)
inhibition [13]: 7.24% (inactive)
response [14]: -0.15% (inactive)
binding (% of control) [15]: 103% (inactive)
efflux inhibition (fraction of control) [16]: -0.28 (inactive)
inhibition [17]: 4% (inactive)
differentiation response [18]: 2.46% (inactive)

C[C@]12C[C@H](O)[C@H]3[C@@H](CCC4=CC(=O)CC[C@@]43C)[C@@H]1CC[C@@H]2C(=O)CO
GFP response, % of DMSO [8]: 96.4% (inactive)
inhibition [9]: 31.7% (inactive)
superoxide response (% of plate) [10]: 103% (inactive)
aptamer binding inhibition [11]: 4% (inactive)
response [12]: 4.9% (inactive)
inhibition [13]: -0.36% (inactive)
response [14]: 6.31% (inactive)
binding (% of control) [15]: 104% (inactive)
efflux inhibition (fraction of control) [16]: -0.56 (inactive)
inhibition [17]: 12% (inactive)
differentiation response [18]: 4.91% (inactive)

N=c1nc(N2CCCCC2)cc(N)n1O
GFP response, % of DMSO [8]: 98.9% (inactive)
inhibition [9]: 16.2% (inactive)
superoxide response (% of plate) [10]: 89.4% (inactive)
aptamer binding inhibition [11]: 2% (inactive)
response [12]: -8.64% (inactive)
inhibition [13]: 33.9% (inactive)
response [14]: -5.96% (inactive)
binding (% of control) [15]: 98.5% (inactive)
efflux inhibition (fraction of control) [16]: 0.37 (inactive)
inhibition [17]: 115% (active)
differentiation response [18]: 8.19% (inactive)

CC(NCCc1ccc(O)cc1)C(O)c1ccc(O)cc1 (stereo unspecified)
GFP response, % of DMSO [8]: 101% (inactive)
inhibition [9]: -13.9% (inactive)
superoxide response (% of plate) [10]: 96.5% (inactive)
aptamer binding inhibition [11]: 2% (inactive)
response [12]: 0.53% (inactive)
inhibition [13]: 5.41% (inactive)
response [14]: -1.74% (inactive)
binding (% of control) [15]: 103% (inactive)
efflux inhibition (fraction of control) [16]: -0.31 (inactive)
inhibition [17]: 10% (inactive)
differentiation response [18]: -8.19% (inactive)

O=[N+]([O-])c1cccc2cn[nH]c12
GFP response, % of DMSO [8]: 105% (inactive)
inhibition [9]: -13.9% (inactive)
superoxide response (% of plate) [10]: 117% (inactive)
aptamer binding inhibition [11]: 0% (inactive)
response [12]: -10.1% (inactive)
inhibition [13]: 49.7% (inactive)
response [14]: -6.22% (inactive)
binding (% of control) [15]: 93.6% (inactive)
efflux inhibition (fraction of control) [16]: 0.3 (inactive)
inhibition [17]: 0% (inactive)
differentiation response [18]: 3.28% (inactive)
